Measured values as given in PubChem BioAssay AID1159580 (chemical genetic matrix, 2015).
Out of some 5,500 compounds screened, about 2,000 (36%) were called active. Not shown: some 18% with an inconclusive outcome. Cut-off read from the data, not from the text of the source: active = normalized growth mostly below about 0.91 (no sharp cut-off); inconclusive = no clear call, values can overlap the other calls; inactive = mostly above about 0.92. The list shows a part of the results.

Assay: chemical genetic growth profiling, strain panel (AID 1159580);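 note: tested at 20 µM; growth read once vehicle control cultures reached saturation at 30 °C; 1 = growth at the plate median or of vehicle wells; lower values mean less growth of the strain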
Details: growth OD

Measured: normalized growth

CC(=O)[C@@]1(O)CCC2C3C[C@H](C)C4=CC(=O)C=CC4(C)[C@@]3(F)[C@@H](O)C[C@@]21C (stereo partly drawn)
inactive: S. cerevisiae deletion strains, locus YJR066W, strain TOR1, active compounds read low 0.936 | S. cerevisiae deletion strains, locus YKL009W, strain mrt4, active compounds read low 1.01 | S. cerevisiae deletion strains, locus YKL068W, active compounds read low 1.01 | S. cerevisiae deletion strains, locus YKL085W, strain MDH1 (second series), active compounds read low 1.01 | S. cerevisiae deletion strains, locus YKL085W, strain MDH1, active compounds read low 1.01 | S. cerevisiae deletion strains, locus YKL160W, strain elf1, active compounds read low 0.976 | S. cerevisiae deletion strains, locus YKL190W, strain CNB1, active compounds read low 0.988 | S. cerevisiae deletion strains, locus YKR001C, strain vps1, active compounds read low 0.987 | S. cerevisiae deletion strains, locus YKR026C, strain gcn3, active compounds read low 0.982 | S. cerevisiae deletion strains, locus YKR091W, strain srl3, active compounds read low 0.956 | S. cerevisiae deletion strains, locus YLL001W, strain dnm1, active compounds read low 1.01 | S. cerevisiae deletion strains, locus YLL026W, active compounds read low 0.979 | S. cerevisiae deletion strains, locus YLL041C, strain sdh2, active compounds read low 0.988 | S. cerevisiae deletion strains, locus YLR027C, strain aat2, active compounds read low 0.978 | S. cerevisiae deletion strains, locus YLR039C, strain RIC1, active compounds read low 1.03 | S. cerevisiae deletion strains, locus YLR058C, strain SHM2, active compounds read low 1.01 | S. cerevisiae deletion strains, locus YLR102C, strain apc9, active compounds read low 1 | S. cerevisiae deletion strains, locus YLR113W, strain HOG1, active compounds read low 0.988 | S. cerevisiae deletion strains, locus YLR221C, strain rsa3, active compounds read low 0.968 | S. cerevisiae deletion strains, locus YLR258W, strain gsy2, active compounds read low 0.971 | S. cerevisiae deletion strains, locus YLR262C, strain YPT6 (second series), active compounds read low 0.981 | S. cerevisiae deletion strains, locus YLR262C, strain YPT6, active compounds read low 0.98 | S. cerevisiae deletion strains, locus YLR268W, strain sec22, active compounds read low 0.991 | S. cerevisiae deletion strains, locus YLR320W, strain mms22, active compounds read low 0.962 | S. cerevisiae deletion strains, locus YLR330W, strain CHS5, active compounds read low 1 | S. cerevisiae deletion strains, locus YLR342W, strain FKS1 (second series), active compounds read low 0.992 | S. cerevisiae deletion strains, locus YLR342W, strain FKS1, active compounds read low 0.979 | S. cerevisiae deletion strains, locus YLR357W, strain rsc2, active compounds read low 0.951 | S. cerevisiae deletion strains, locus YLR370C, strain arc18, active compounds read low 0.982 | S. cerevisiae deletion strains, locus YLR371W, strain rom2, active compounds read low 1 | S. cerevisiae deletion strains, locus YLR384C, strain iki3, active compounds read low 0.981 | S. cerevisiae deletion strains, locus YLR418C, strain cdc73, active compounds read low 1.02 | S. cerevisiae deletion strains, locus YML016C, strain PPZ1, active compounds read low 1 | S. cerevisiae deletion strains, locus YML032C, strain rad52, active compounds read low 0.996 | S. cerevisiae deletion strains, locus YML120C, strain ndi1, active compounds read low 0.954 | S. cerevisiae deletion strains, locus YML124C, strain tub3, active compounds read low 1.01 | S. cerevisiae deletion strains, locus YMR058W, strain fet3, active compounds read low 0.983 | S. cerevisiae deletion strains, locus YMR078C, strain ctf18, active compounds read low 1 | S. cerevisiae deletion strains, locus YMR125W, strain sto1, active compounds read low 0.965 | S. cerevisiae deletion strains, locus YMR129W, active compounds read low 0.964 | S. cerevisiae deletion strains, locus YMR205C, strain PFK2, active compounds read low 0.975 | S. cerevisiae deletion strains, locus YMR223W, strain ubp8, active compounds read low 1.04 | S. cerevisiae deletion strains, locus YMR231W, strain pep5, active compounds read low 0.973 | S. cerevisiae deletion strains, locus YMR307W, strain GAS1, active compounds read low 0.976 | S. cerevisiae deletion strains, locus YNL067W, strain RPL9B, active compounds read low 0.993 | S. cerevisiae deletion strains, locus YNL071W, strain lat1, active compounds read low 0.972 | S. cerevisiae deletion strains, locus YNL128W, strain TEP1, active compounds read low 1.01 | S. cerevisiae deletion strains, locus YNL153C, strain GIM3, active compounds read low 0.992 | S. cerevisiae deletion strains, locus YNL183C, strain NPR1, active compounds read low 0.942 | S. cerevisiae deletion strains, locus YNL209W, strain ssb2, active compounds read low 0.98 | S. cerevisiae deletion strains, locus YNL233W, strain BNI4, active compounds read low 1 | S. cerevisiae deletion strains, locus YNL248C, strain rpa49, active compounds read low 0.914 | S. cerevisiae deletion strains, locus YNL250W, strain rad50, active compounds read low 1.03 | S. cerevisiae deletion strains, locus YNL271C, strain bni1, active compounds read low 1.02 | S. cerevisiae deletion strains, locus YNL298W, strain CLA4, active compounds read low 0.999 | S. cerevisiae deletion strains, locus YNL307C, strain MCK1, active compounds read low 1.02 | S. cerevisiae deletion strains, locus YNL322C, strain KRE1 (second series), active compounds read low 0.955 | S. cerevisiae deletion strains, locus YNR049C, strain mso1, active compounds read low 0.951 | S. cerevisiae deletion strains, locus YNR052C, strain pop2, active compounds read low 1.01 | S. cerevisiae deletion strains, locus YOL012C, strain htz1 0.807 | S. cerevisiae deletion strains, locus YOL147C, strain pex11, active compounds read low 1.01 | S. cerevisiae deletion strains, locus YOR001W, strain rrp6, active compounds read low 0.971 | S. cerevisiae deletion strains, locus YOR061W, strain CKA2, active compounds read low 1.01 | S. cerevisiae deletion strains, locus YOR069W, strain VPS5, active compounds read low 1 | S. cerevisiae deletion strains, locus YOR070C, strain gyp1, active compounds read low 0.986 | S. cerevisiae deletion strains, locus YOR080W, strain dia2, active compounds read low 0.975 | S. cerevisiae deletion strains, locus YOR083W, strain WHI5, active compounds read low 0.974 | S. cerevisiae deletion strains, locus YOR106W, strain vam3, active compounds read low 0.977 | S. cerevisiae deletion strains, locus YOR136W, strain idh2, active compounds read low 1 | S. cerevisiae deletion strains, locus YOR144C, strain elg1, active compounds read low 1 | S. cerevisiae deletion strains, locus YOR184W, strain ser1, active compounds read low 1.01 | S. cerevisiae deletion strains, locus YOR231W, strain MKK1, active compounds read low 1 | S. cerevisiae deletion strains, locus YOR265W, strain rbl2, active compounds read low 0.974 | S. cerevisiae deletion strains, locus YOR270C, strain vph1, active compounds read low 0.926 | S. cerevisiae deletion strains, locus YOR290C, strain snf2, active compounds read low 0.944 | S. cerevisiae deletion strains, locus YOR316C, strain cot1, active compounds read low 1.01 | S. cerevisiae deletion strains, locus YPL051W, strain arl3, active compounds read low 0.985 | S. cerevisiae deletion strains, locus YPL055C, strain LGE1, active compounds read low 0.993 | S. cerevisiae deletion strains, locus YPL078C, strain atp4, active compounds read low 0.992 | S. cerevisiae deletion strains, locus YPL106C, strain sse1, active compounds read low 0.922 | S. cerevisiae deletion strains, locus YPL240C, strain hsp82, active compounds read low 0.975 | S. cerevisiae deletion strains, locus YPL256C, strain CLN2, active compounds read low 0.981 | S. cerevisiae deletion strains, locus YPR119W, strain clb2, active compounds read low 1.01 | S. cerevisiae deletion strains, locus YPR141C, strain kar3, active compounds read low 1.01 | S. cerevisiae deletion strains, locus YPR163C, strain tif3, active compounds read low 1.01 | S. cerevisiae deletion strains, locus YPR167C, strain met16, active compounds read low 1.02 | S. cerevisiae deletion strains, strain wtn01, active compounds read low 1.01 | S. cerevisiae strains, strain wild type, active compounds read low 0.987
